Results filed as inconclusive are left out. Active and inactive are the calls of the source. Unless noted, calls follow the shape of the full dose curve.
Experiments:
[1] = Nuclear factor erythroid 2-related factor 2/antioxidant responsive element (Nrf2/ARE) small molecule agonists: qHTS cell viability counter screen in human keratinocytes (AID 1919968; active = well fitted curve in the direction sought with a large enough effect in the repeat runs; an effect the other way counts as inactive or inconclusive; also: nearly all actives have a fitted effect of over 55% in size)
Outline: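 KeratinoSens HaCaT cells, 1,500/well, preincubated 5 h, then exposed to compounds in DMSO for 23 h at 37 C/5% CO2. Viability read as CellTiter-Fluor fluorescence after 1 h, in the same wells as the ARE-luciferase read.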

[2] = Nuclear factor erythroid 2-related factor 2/antioxidant responsive element (Nrf2/ARE) small molecule agonists: luciferase reporter gene qHTS assay in human keratinocytes (AID 1919969); also: nearly all actives have a fitted effect of over 35% in size
[3] = biological target: Gonadotropin-releasing hormone receptor (Homo sapiens) (UniProt P30968); test: Human gonadotropin-releasing hormone receptor (GnRHR) small molecule agonists, calcium flux assay in GnRHR-HEK293 cells (AID 1920063); also: nearly all actives have a fitted effect of over 35% in size
Gonadotropin-releasing hormone receptor (Homo sapiens), sequence (P30968 whole entry, looked up): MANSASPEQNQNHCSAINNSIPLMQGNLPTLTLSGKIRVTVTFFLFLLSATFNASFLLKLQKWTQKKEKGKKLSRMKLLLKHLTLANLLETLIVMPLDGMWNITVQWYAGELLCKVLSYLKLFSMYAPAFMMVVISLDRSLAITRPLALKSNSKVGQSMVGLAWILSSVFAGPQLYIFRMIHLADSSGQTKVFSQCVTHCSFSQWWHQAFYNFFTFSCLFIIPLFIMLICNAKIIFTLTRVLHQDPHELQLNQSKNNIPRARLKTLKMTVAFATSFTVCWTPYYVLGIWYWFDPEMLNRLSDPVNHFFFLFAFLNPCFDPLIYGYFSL
Outline: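 HEK293 cells stably expressing human GnRHR were dye-loaded for 1 h at 37 C. Compound was added in agonist mode and fluorescence (Ex/Em 480/540) recorded kinetically for 3 min. Fifteen concentrations, triplicates.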

[4] = biological target: KiSS-1 receptor (Homo sapiens) (UniProt Q969F8); test: Human kisspeptin (KISS1R) small molecule agonists, calcium flux assay in KISS1R-HEK293 cells (AID 1920064; active = well fitted curve in the direction sought with a large enough effect in the repeat runs; an effect the other way counts as inactive or inconclusive)
KiSS-1 receptor (Homo sapiens), sequence (Q969F8 whole entry, looked up): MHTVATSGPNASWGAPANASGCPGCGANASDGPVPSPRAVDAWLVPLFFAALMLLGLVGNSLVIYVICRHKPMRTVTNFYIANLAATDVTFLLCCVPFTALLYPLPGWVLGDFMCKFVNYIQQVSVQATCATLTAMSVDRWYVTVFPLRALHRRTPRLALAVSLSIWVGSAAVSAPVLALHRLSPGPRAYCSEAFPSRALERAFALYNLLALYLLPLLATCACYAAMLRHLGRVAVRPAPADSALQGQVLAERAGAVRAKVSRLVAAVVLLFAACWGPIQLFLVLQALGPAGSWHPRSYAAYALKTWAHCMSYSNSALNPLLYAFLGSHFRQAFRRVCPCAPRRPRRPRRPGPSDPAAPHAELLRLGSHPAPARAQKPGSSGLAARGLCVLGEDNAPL
Outline: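 HEK293 cells stably expressing human KISS1R were loaded with calcium dye for 1 h at 37 C, then given compound; fluorescence (Ex/Em 480/540) was read kinetically for 3 min. Fifteen concentrations, triplicate.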

[5] = G protein-coupled receptor (GPCR) small molecule agonists, calcium flux assay: HEK293 wild type cell line counter screen (AID 1920065)
Outline: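 Wild-type HEK293 cells plated 18 h, loaded with calcium dye 1 h at 37 C, then compounds added in agonist mode (ATP as positive control). Kinetic fluorescence Ex/Em 480/540 recorded 3 min at 1 sec intervals; 15 concentrations, triplicate.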

[6] = p53 small molecule agonists, cell-based qHTS assay with human liver microsomes: qHTS cell viability counter screen (AID 1963579); also: nearly all actives have a fitted effect of over 45% in size
Outline: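 p53RE-bla cells (4,000/well) were pre-incubated 5 h at 37 C, then given compounds in DMSO plus human liver microsomes (0.5 mg/mL final) and NADPH (0.5 mg/mL final) for 16 h at 37 C. Viability was read by CellTiter-Glo luminescence.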

[7] = p53 small molecule agonists, cell-based qHTS assay with rat liver microsomes: qHTS cell viability counter screen (AID 1963580); also: nearly all actives have a fitted effect of over 45% in size
Outline: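 p53RE-bla HCT-116 cells (4,000/well) rested 5 h at 37 C, then given Tox21 compounds in DMSO with rat liver microsomes (0.5 mg/mL final) plus NADPH (0.5 mg/mL final) for 16 h at 37 C. Viability read by CellTiter-Glo luminescence after 30 min at room temperature.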

[8] = p53 small molecule agonists, cell-based qHTS assay: qHTS cell viability counter screen (AID 1963581); also: nearly all actives have a fitted effect of over 45% in size
Outline: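 p53RE-bla HCT-116 cells, compounds added 5 h after plating and incubated 16 h at 37 C. Cytotoxicity measured in the same wells as intracellular ATP by CellTiter-Glo luminescence after 30 min at room temperature.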

[9] = biological target: 5-hydroxytryptamine receptor 2A (Homo sapiens) (UniProt P28223); test: 5-hydroxytryptamine receptor 2A (HTR2A) small molecule agonists, cell-based qHTS assay (AID 1963587); also: nearly all actives have a fitted effect of over 30% in size
5-hydroxytryptamine receptor 2A (Homo sapiens), sequence (P28223 whole entry, looked up): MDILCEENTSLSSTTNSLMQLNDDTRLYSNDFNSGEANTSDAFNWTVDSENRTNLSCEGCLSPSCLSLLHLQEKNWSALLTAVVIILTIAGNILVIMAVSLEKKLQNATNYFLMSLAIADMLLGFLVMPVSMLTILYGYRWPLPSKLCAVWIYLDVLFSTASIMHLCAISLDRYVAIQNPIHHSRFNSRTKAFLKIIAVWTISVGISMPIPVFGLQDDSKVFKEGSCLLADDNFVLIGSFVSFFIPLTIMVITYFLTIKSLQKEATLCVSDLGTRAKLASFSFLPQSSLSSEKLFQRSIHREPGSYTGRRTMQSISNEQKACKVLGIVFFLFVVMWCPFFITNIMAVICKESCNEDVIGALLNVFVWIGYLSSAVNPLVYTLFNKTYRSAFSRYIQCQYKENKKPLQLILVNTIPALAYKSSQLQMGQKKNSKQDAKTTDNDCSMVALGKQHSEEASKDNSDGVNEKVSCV
Outline: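 HTR2A-CHO cells, plated 18 h at 37 C/5% CO2, dye-loaded 1 h at 37 C; compounds in DMSO added by pin tool (agonist mode). Intracellular calcium flux read as kinetic fluorescence on FDSS over 2 min at 1 s intervals.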

[10] = biological target: Muscarinic acetylcholine receptor M1 (Homo sapiens) (UniProt P11229); test: Cholinergic receptor muscarinic 1 (CHRM1) small molecule antagonists, cell-based qHTS assay (AID 1963588); also: nearly all actives have a fitted effect of over 40% in size
Muscarinic acetylcholine receptor M1 (Homo sapiens), sequence (P11229 whole entry, looked up): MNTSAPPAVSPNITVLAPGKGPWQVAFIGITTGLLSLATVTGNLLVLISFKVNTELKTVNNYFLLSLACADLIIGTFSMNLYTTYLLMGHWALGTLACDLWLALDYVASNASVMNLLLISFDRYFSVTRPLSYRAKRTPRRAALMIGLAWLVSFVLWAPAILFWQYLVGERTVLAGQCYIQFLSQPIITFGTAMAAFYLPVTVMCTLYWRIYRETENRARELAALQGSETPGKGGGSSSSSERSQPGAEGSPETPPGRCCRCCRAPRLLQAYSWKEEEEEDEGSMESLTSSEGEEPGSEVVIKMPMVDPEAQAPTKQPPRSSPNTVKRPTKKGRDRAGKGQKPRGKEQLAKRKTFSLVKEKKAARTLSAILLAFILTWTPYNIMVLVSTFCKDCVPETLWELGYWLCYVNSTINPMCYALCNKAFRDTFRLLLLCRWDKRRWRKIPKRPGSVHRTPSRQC
Outline: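 CHRM1-CHO calcium-flux assay, antagonist mode. Cells were seeded 18 h, dye-loaded 1 h at 37 C and given compound for 5 min at RT, then acetylcholine was added at 50nM. FDSS fluorescence was read 3 min; 15 concentrations, three runs.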

[11] = biological target: Muscarinic acetylcholine receptor M1 (Homo sapiens) (UniProt P11229); test: Cholinergic receptor muscarinic 1 (CHRM1) small molecule agonists, cell-based qHTS assay (AID 1963589); also: nearly all actives have a fitted effect of over 35% in size
Outline: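 CHO cells stably expressing human CHRM1 were loaded with calcium dye for 1 h at 37 C, then compound was added in agonist mode. Intracellular calcium fluorescence was followed kinetically at 1 s intervals. Fifteen concentrations were tested in three independent runs.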

[12] = cAMP Responsive Elements (CRE) small molecule agonists, cell-based qHTS assay (AID 1963590)
Outline: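 CRE-bla HEK 293T cells, 2,000/well in DMEM with 10% dialyzed FBS and 25 mM HEPES, pre-incubated 18 h at 37 C, then exposed to compound 3 h at 37 C. Beta-lactamase reporter read with LiveBLAzer B/G FRET substrate after 2 h at room temperature.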

[13] = cAMP Responsive Elements (CRE) small molecule antagonists, cell-based qHTS assay (AID 1963591; active = well fitted inhibition curve with a large enough effect in the signal ratio in the repeat runs, not every such curve was filed as active; the % refers to the signal ratio)
Outline: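 CRE-bla HEK293T cells plated 18 h, then given compound plus NKH477 at 0.25 uM final for 3 h at 37C. Beta-lactamase reporter read with LiveBLAzer B/G FRET substrate after 2 h at room temperature.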

[14] = biological target: Beta-2 adrenergic receptor (Homo sapiens) (UniProt P07550); test: Adrenergic beta2 receptor (ADRB2) small molecule antagonists, cell-based qHTS assay (AID 1963592); also: nearly all actives have a fitted effect of over 50% in size; also: potency is read from the fitted curve at half-maximal effect; as to activity change, negative = inhibition: series mostly up to about 92 µM
Beta-2 adrenergic receptor (Homo sapiens), sequence (P07550 whole entry, looked up): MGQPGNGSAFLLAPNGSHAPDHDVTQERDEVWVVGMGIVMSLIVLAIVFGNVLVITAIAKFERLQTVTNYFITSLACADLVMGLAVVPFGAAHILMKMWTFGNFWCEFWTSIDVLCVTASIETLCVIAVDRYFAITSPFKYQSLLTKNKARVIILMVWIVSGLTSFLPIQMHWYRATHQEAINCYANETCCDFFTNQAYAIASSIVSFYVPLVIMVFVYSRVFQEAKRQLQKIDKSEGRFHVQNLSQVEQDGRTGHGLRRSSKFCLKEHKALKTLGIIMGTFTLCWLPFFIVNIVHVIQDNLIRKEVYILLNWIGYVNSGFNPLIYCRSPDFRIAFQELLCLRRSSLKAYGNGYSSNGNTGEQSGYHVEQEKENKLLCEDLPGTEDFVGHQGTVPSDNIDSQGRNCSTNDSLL
Outline: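 Cells (CHO, stable ADRB2 overexpression) incubated 18-20hr at 37C; compounds added from DMSO; agonist mix (1nM isoproterenol, 100uM IBMX, 25uM Ro-20-1724) added; 0.5hr RT; d2-cAMP and anti-cAMP-cryptate added; 1hr RT; 665/615 nm read.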

[15] = biological target: D(2) dopamine receptor (Homo sapiens) (UniProt P14416); test: Dopamine D2 receptor (DRD2) small molecule agonists, cell-based qHTS assay (AID 1963594); also: nearly all actives have a fitted effect of over 35% in size
D(2) dopamine receptor (Homo sapiens), sequence (P14416 whole entry, looked up): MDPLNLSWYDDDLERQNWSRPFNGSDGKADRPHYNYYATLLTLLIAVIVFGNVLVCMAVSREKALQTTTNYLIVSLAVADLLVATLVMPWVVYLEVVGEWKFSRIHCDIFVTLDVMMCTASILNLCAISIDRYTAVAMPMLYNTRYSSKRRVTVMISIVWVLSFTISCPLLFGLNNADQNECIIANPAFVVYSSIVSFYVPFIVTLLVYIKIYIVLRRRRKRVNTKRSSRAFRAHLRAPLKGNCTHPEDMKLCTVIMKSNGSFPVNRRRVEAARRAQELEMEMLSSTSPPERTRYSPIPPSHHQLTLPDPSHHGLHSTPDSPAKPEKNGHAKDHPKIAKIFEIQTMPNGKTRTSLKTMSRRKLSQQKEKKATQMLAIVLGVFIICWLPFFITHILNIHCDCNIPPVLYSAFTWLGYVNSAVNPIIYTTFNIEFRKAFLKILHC
Outline: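 HEK293 cells stably expressing DRD2 were cultured 24 h at 37 C, then given Ro20-1724 (0.1 mM final) and compounds for 10 min at room temperature. NKH477 (200nM) was then added for 30 min. cAMP was read by HTRF.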

[16] = biological target: D(2) dopamine receptor (Homo sapiens) (UniProt P14416); test: Dopamine D2 receptor (DRD2) small molecule antagonists, cell-based qHTS assay (AID 1963595; active = well fitted inhibition curve with a large enough effect in the signal ratio in the repeat runs, with a control signal flat; the % refers to the signal ratio)
Outline: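 HTRF cAMP read-out at 665 and 620 nm emission (340 nm excitation). Antagonist mode: compounds were tested against 12 nM quinpirole in DRD2-HEK293 cells, with 200 nM NKH477 raising cAMP and 0.1 mM Ro20-1724 blocking its breakdown.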

[17] = biological target: Beta-2 adrenergic receptor (Homo sapiens) (UniProt P07550); test: Adrenergic beta2 receptor (ADRB2) small molecule agonists, cell-based qHTS assay (AID 1963593);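 also: CHO cells stably overexpressing human ADRB2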
Outline: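 CHO cells stably over-expressing ADRB2 were plated overnight at 37C, then dosed with compounds plus a stimulation mix containing 100uM IBMX and 25uM Ro-20-1724 for 0.5hr at room temperature. cAMP was measured by HTRF competition, 1hr.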

[18] = biological target: 5-hydroxytryptamine receptor 2A (Homo sapiens) (UniProt P28223); test: 5-hydroxytryptamine receptor 2A (HTR2A) small molecule antagonists, cell-based qHTS assay (AID 1963586); also: nearly all actives have a fitted effect of over 45% in size
Outline: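 Antagonist-mode intracellular calcium assay: DOI (4 nM) added after 5 min compound pre-incubation at room temperature to dye-loaded HTR2A-CHO cells. Fluorescence followed for 3 min, sampled every second.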
% is scaled to controls: 0 for no effect and ±100 for the full control effect.

CCCCCCCC/C=C\CCCCCCCCO
active: Potency [14] 54.4 µM
inactive: Potency [1] | Potency [2] | Potency [3] | Potency [4] | Potency [5] | Potency [6] | Potency [7] | Potency [8] | Potency [9] | Potency [10] | Potency [11] | Potency [12] | Potency [13] | Potency [15] | Potency [16]

O=C(O)CN(CCOCCOCCN(CC(=O)O)CC(=O)O)CC(=O)O
inactive: activity change, negative = cytotoxicity [1] -7.96% [at 0.349 µM] | activity, positive = activation [2] -0.157% [at 0.349 µM] | activity change [3] 0.537% [at 0.217 µM, active compounds read high] | activation [4] -1.47% [at 0.29 µM] | activation [5] -0.598% [at 0.217 µM] | activity change, negative = cytotoxicity [6] 0.622% [at 0.249 µM] | activity change, negative = cytotoxicity [7] -3.51% [at 0.249 µM] | activity change, negative = cytotoxicity [8] -15.2% [at 0.249 µM] | activation [9] -0.693% [at 0.292 µM] | activity, negative = inhibition [10] -20.9% [at 0.232 µM] | activation [11] -0.0666% [at 0.29 µM] | activation [12] -1.26% [at 0.349 µM] | activity change, negative = inhibition [13] 0.383% [at 0.349 µM] | activity change, negative = inhibition [14] 0.881% [at 0.349 µM] | activation [17] 0.525% [at 0.349 µM] | activity change, negative = inhibition [16] -1.35% [at 0.348 µM]

CC(CC(=O)Cl)CC(C)(C)C (stereo unspecified)
inactive: Potency [1] | Potency [2] | Potency [3] | Potency [4] | Potency [5] | Potency [6] | Potency [7] | Potency [8] | Potency [9] | Potency [10] | Potency [11] | Potency [12] | Potency [13] | Potency [14] | Potency [17] | Potency [16]

Nc1nc(-c2ccccc2)cs1
inactive: Potency [1] | Potency [2] | Potency [3] | Potency [4] | Potency [5] | Potency [6] | Potency [7] | Potency [8] | Potency [9] | Potency [10] | Potency [11] | Potency [12] | Potency [13] | Potency [14] | Potency [15] | Potency [16]

NC(Cc1c[nH]c2ccccc12)C(=O)O (stereo unspecified)
inactive: Potency [1] | Potency [2] | Potency [3] | Potency [4] | Potency [5] | Potency [6] | Potency [7] | Potency [8] | Potency [9] | Potency [10] | Potency [11] | Potency [12] | Potency [13] | Potency [14] | Potency [15] | Potency [16]

O=C(O)C(c1ccc(Cl)cc1)c1ccc(Cl)cc1
inactive: Potency [1] | Potency [2] | Potency [3] | Potency [4] | Potency [5] | Potency [6] | Potency [7] | Potency [8] | Potency [9] | Potency [10] | Potency [11] | Potency [13] | Potency [14] | Potency [15] | Potency [16]

CO/N=C1\CN(c2nc3c(cc2F)c(=O)c(C(=O)O)cn3C2CC2)CC1CN (stereo unspecified)
inactive: Potency [1] | Potency [2] | Potency [3] | Potency [4] | Potency [5] | Potency [6] | Potency [7] | Potency [8] | Potency [18] | Potency [10] | Potency [11] | Potency [13] | Potency [15] | Potency [16]

CO/N=C(/C(=O)N[C@@H]1C(=O)N2C(C(=O)O)=C(Cn3nnc(C)n3)CS[C@H]12)c1csc(N)n1
inactive: Potency [1] | Potency [2] | Potency [3] | Potency [4] | Potency [5] | Potency [6] | Potency [7] | Potency [8] | Potency [9] | Potency [10] | Potency [11] | Potency [12] | Potency [13] | Potency [14] | Potency [17] | Potency [15] | Potency [16]

CCOC(=O)C1=NN(c2ccccc2)C(=O)C1
inactive: Potency [1] | Potency [2] | Potency [3] | Potency [4] | Potency [5] | Potency [6] | Potency [7] | Potency [8] | Potency [18] | Potency [11] | Potency [12] | Potency [13] | Potency [14] | Potency [15] | Potency [16]
